According to PubChem BioAssay (NCATS):
Values joined by “and” are separate entries in the source; they are usually repeats but may differ in a detail not shown here. Identical values can stand only once. Inconclusive results are not listed. Active and inactive are the calls of the source. The call rests on the fitted dose curve; in most records, active means well fitted curve in the direction sought with a large enough effect; inconclusive means small, poorly fitted or top-dose-only effect, or another doubt; inactive means no such curve, though single readings can be large; an effect the other way counts as inactive or inconclusive.

Assays:
[1] = Viability qHTS for spleen associated tyrosine kinase inhibitor (SYKi) drug resistant MV4-11 cells (AID 1963824); further: nearly all actives have a fitted effect of over 35% in size; further: potency means the concentration at half of the fitted maximal effect
Outline: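 CellTiter-Glo luminescence, read 10 min after reagent addition, reports viability after a 72 hr compound exposure. Cells are an MV4-11 line made resistant to SYK inhibition, seeded at 500 per well onto compound-containing plates.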

[2] = Quantitative highthroughput screen to assess conditional lethalithy of NOMO1 cells grown in RPMI1640 with untreated serum (RPMI+s) (AID 1963876); further: nearly all actives have a fitted effect of over 35% in size; further: potency means the concentration at half of the fitted maximal effect;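 on Viability: 100% = DMSO wells and 0% = empty wells without cells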
Outline: (§1)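 Each medium arm—HPLM with 10% dialyzed FBS, or RPMI1640 with 5 mM glucose and 10% untreated or dialyzed FBS—was screened against an 11-point, 3-fold compound titration for 48 h at 37 °C, with CellTiter-Glo luminescence as endpoint.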

[3] = Quantitative highthroughput screen to assess conditional lethalithy of NOMO1 cells grown in RPMI1640 with dialyzed fetal bovine serum (RPMI+ds) (AID 1963877); further: nearly all actives have a fitted effect of over 30% in size; further: potency means the concentration at half of the fitted maximal effect;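 on Viability: series mostly up to about 46 µM; 100% = DMSO control wells and 0% = empty wells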
Outline: as §1

[4] = Quantitative highthroughput screen to assess conditional lethalithy of NOMO1 cells grown in Human Plasma-Like Medium with dialyzed fetal bovine serum (HPLM+ds) (AID 1963878); further: nearly all actives have a fitted effect of over 35% in size; further: potency means the concentration at half of the fitted maximal effect;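 on Viability: 100% = DMSO wells and 0% = empty wells on each plate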
Outline: as §1

[5] = Quantitative highthroughput screen to assess conditional lethalithy of P12 Ichikawa cells grown in Human Plasma-Like Medium with dialyzed fetal bovine serum (HPLM+ds) (AID 1963879); conditions: Potency: viability; further: nearly all actives have a fitted effect of over 35% in size; further: potency means the concentration at half of the fitted maximal effect; on Viability: series mostly up to about 46 µM
Outline: as §1

[6] = Quantitative highthroughput screen to assess conditional lethalithy of SEM cells grown in Human Plasma-Like Medium with dialyzed fetal bovine serum (HPLM+ds) (AID 1963882); further: nearly all actives have a fitted effect of over 35% in size; further: potency means the concentration at half of the fitted maximal effect; on Viability: series mostly up to about 46 µM
Outline: as §1

[7] = Quantitative highthroughput screen to assess conditional lethalithy of SEM cells grown in RPMI1640 with dialyzed fetal bovine serum (RPMI+ds) (AID 1963884)
Outline: as §1

[8] = Cellular viability qHTS for adrenocortical cancer (ACC) cell line SW-13 (AID 1963989); conditions: SW-13 ACC cells viability, CellTiter-Glo, 48 h; activity (max response): hits give low values; further: nearly all actives have a fitted effect of over 65% in size; further: potency means the concentration at half of the fitted maximal effect;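 on activity (max response): cells grown in serum-free medium with ITS supplement; on the % scale 0 is the no-effect control and ±100 the full control effect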
Outline: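 48 h treatment, SW-13 in ITS/DMEM serum-free; doses up to 46 uM; readout CellTiter-Glo luminescence; curve fit four-parameter logistic.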

[9] = Cellular viability qHTS for adrenocortical cancer (ACC) cell line NCI-H295R (AID 1963990); further: nearly all actives have a fitted effect of over 60% in size; further: potency means the concentration at half of the fitted maximal effect
Outline: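 Compound titrations (up to 46 uM final) are applied to NCI-H295R cultures for 48 h at 37C. Viable cell number is estimated by CellTiter-Glo signal, normalised to DMSO and doxorubicin controls.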

[10] = Quantitative highthroughput screen to assess conditional lethalithy of P12 Ichikawa cells grown in RPMI1640 with dialyzed fetal bovine serum (RPMI+ds) (AID 1963880); conditions: Potency: P12-Ichikawa viability
Outline: as §1

[11] = Quantitative highthroughput screen to assess conditional lethalithy of P12 Ichikawa cells grown in RPMI1640 with untreated serum (RPMI+s) (AID 1963881); conditions: Potency: viability; further: nearly all actives have a fitted effect of over 35% in size; further: potency means the concentration at half of the fitted maximal effect;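 on Viability: series mostly up to about 46 µM; 100% = DMSO wells and 0% = empty wells without cells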
Outline: as §1

[12] = Quantitative highthroughput screen to assess conditional lethalithy of SEM cells grown in RPMI1640 with unreated serum (RPMI+s) (AID 1963883); further: nearly all actives have a fitted effect of over 35% in size; further: potency means the concentration at half of the fitted maximal effect;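 on Viability: 100% = DMSO wells and 0% = empty wells without cells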
Outline: as §1

CCCc1nc2c(C)cc(-c3nc4ccccc4n3C)cc2n1Cc1ccc(-c2ccccc2C(=O)O)cc1
inactive: Potency [1] | Potency [2] | Potency [3] | Potency [4] | Potency [5] | Potency [6] | Potency [7] | activity (max response) [8] 3.79% and 0.0088% | Potency [9]

CCc1ccc(C(=O)Nc2cc(CN3CCN(C)CC3)cc(C(F)(F)F)c2)cc1C#Cc1cnc2ccnn2c1
active: Potency [1] 3.66 µM and 1.84 µM | Potency [8] 10 µM | Potency [9] 7.94 µM
inactive: Potency [2] | Potency [3] | Potency [4] | Potency [5] | Potency [10] | Potency [11] | Potency [12]

Oc1cccc(-c2nc(N3CCOCC3)c3oc4ncccc4c3n2)c1
active: Potency [1] 525 nM | Potency [6] 15.2 µM | Potency [12] 1.91 µM
inactive: Potency [2] | Potency [3] | Potency [4] | Potency [10] | Potency [11]

CN1CCN(CCCN2c3ccccc3Sc3ccc(C(F)(F)F)cc32)CC1
active: Potency [1] 6.99 µM and 21.1 µM and 11.8 µM | Potency [2] 1.87 µM | Potency [3] 2.96 µM | Potency [4] 2.64 µM | Potency [5] 13.2 µM | Potency [11] 11.8 µM | Potency [8] 20.6 µM and 25.1 µM | Potency [9] 23.1 µM
inactive: Potency [12] | Potency [7]

Cc1nc(-c2ccc(OCC(C)C)c(C#N)c2)sc1C(=O)O
inactive: Potency [1] | Potency [2] | Potency [3] | Potency [4] | Potency [10] | Potency [11] | Potency [6] | Potency [12] | Potency [7] | activity (max response) [8] 5.55% and 8.19% | Potency [9]

CC(=O)SCC(Cc1ccccc1)C(=O)NCC(=O)OCc1ccccc1 (configuration not stated)
inactive: Potency [6] | Potency [7] | activity (max response) [8] -5.9% | Potency [9]
active: Potency [1] 20900 nM | Potency [2] 6.62 µM | Potency [3] 6.62 µM | Potency [4] 5.9 µM | Potency [5] 18.7 µM
